Results published in PubChem BioAssay.

Experiment: yeast transport mutant growth inhibition pilot in 384-well plates, post-Golgi transport modulator project (AID 636)
Settings: absorbance 615 nm, about 18 h, stronger effect = higher value; in the data active = inhibition above about 31%; inactive = the rest

inhibition, inactive:
O=C(c1cnc2sccn2c1=O)N1CCc2ccccc2C1 -2.8%, COc1ccccc1N1CCN(c2cc(N3CCCC3)nc(C)n2)CC1 -2.6%, COC(=O)CCn1nnc(-c2ccc(C)cc2)n1 -6%, Cc1cccc(-n2c(SCc3cc(=O)n4ccsc4n3)nc3ccccc32)c1 3.01%, COc1ccc(CCN2C(=O)CC(N3CCOCC3)C2=O)cc1 (stereo not drawn) 2.05%, CCCCCCC(c1c(C)n(C)n(-c2ccccc2)c1=O)c1c(C)n(C)n(-c2ccccc2)c1=O -3.47%, CCCCSc1nnc([C@H](C)NC(=O)OC(C)(C)C)o1 0.14%, Cc1c(N=C2SCC(=O)N2c2c(C)n(C)n(-c3ccccc3)c2=O)c(=O)n(-c2ccccc2)n1C -1.43%, Cc1nc2ccc(C(=O)O)cc2c2c1CC(C)S2 (stereo not drawn) -4.93%, CC1(C)CC(=O)C(CC(=O)NC(=O)NCc2ccccc2)=C(O)C1 -4.52%, O=C(Nc1ccccc1Cl)c1c(F)c(F)c(F)c(F)c1F 3.15%, COC(=O)c1ccc(CSc2nnnn2Cc2ccccc2)cc1 -4.13%, Cc1ccc(F)cc1NC(=O)C1CCCN(c2ncccn2)C1 (stereo not drawn) -6.8%, O=C(NCc1ccccc1)C1CCCN(S(=O)(=O)c2cccnc2)C1 (stereo not drawn) -4.66%, COc1cc(NS(=O)(=O)c2ccc(N)cc2)nc(OC)n1 1.43%, Cc1cc(=O)[nH]c(SCc2nc3ncccn3c2Br)n1 -4.81%, CC(=O)OCC1=C(C(=O)O)N2C(=O)[C@@H](NC(=O)Cc3cccs3)[C@H]2SC1 -4.81%, CCc1nn(CC(=O)N2CCN(Cc3ccc4c(c3)OCO4)CC2)c(=O)c2cc3occc3n12 0.14%, CC(=O)OC[C@H]1O[C@@H](n2ncc(=O)[nH]c2=O)[C@H](OC(C)=O)[C@@H]1OC(C)=O -0.39%, Cc1cc(C)cc(-n2nnc(C(=O)NCc3ccc4c(c3)OCO4)c2N)c1 -5.19%, C=CCNc1nc2c(c(=O)n(C)c(=O)n2C)n1CCCCCC -5.73%, O=C(CSc1nc2ccccc2[nH]1)c1ccc2c(c1)OCO2 -0.68%, NS(=O)(=O)c1cc2c(cc1Cl)NCNS2(=O)=O 0.65%
